In the supplement of paper PMC10849652:
Targets with a hit are over-represented here; the source holds about 8,800 in all. About 0.5% of all pairs of compound and target were hits.

Key:
Assay in all cases: log2 fold change, soluble protein after heating vs DMSO (PISA); higher = thermal stabilisation; K562 lysate, 10 uM; active = over 0.2 and 3.5 SD of the protein, either way, in both replicates (recomputed)
vemurafenib = compound: CCCS(=O)(=O)Nc1ccc(F)c(C(=O)c2c[nH]c3ncc(-c4ccc(Cl)cc4)cc23)c1F [vemurafenib]
In short: (§1)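 K562 pellets were dounce-homogenised in PBS pH 7.4 containing 1 mM MgCl2, and the crude extract, at 1 mg/mL protein, was exposed to 10 μM compound for 30 min. Aliquots were heated for 3 min across 48°C-58°C, pooled, brought to 0.5% NP-40 at 4°C and spun at 21,000xg for 90 min, with the supernatant taken as soluble protein. TMTpro 16plex LC-MS/MS with equalised channel sums quantified that protein. Values are log-two fold changes in thermal stability relative to solvent controls, taken from duplicates.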

[1] = compound: CCCS(=O)(=O)Nc1ccc(F)c(C(=O)c2c[nH]c3ncc(Cl)cc23)c1F
In short: as §1

barasertib = compound: CCN(CCCOc1ccc2c(Nc3cc(CC(=O)Nc4cccc(F)c4)[nH]n3)ncnc2c1)CCOP(=O)(O)O [barasertib]
In short: as §1

[2] = compound: CC[C@@H]1C(=O)N(C)c2cnc(Nc3ccc(C(=O)NC4CCN(C)CC4)cc3OC)nc2N1C1CCCC1
In short: as §1

volasertib = compound: CC[C@@H]1C(=O)N(C)c2cnc(Nc3ccc(C(=O)N[C@H]4CC[C@H](N5CCN(CC6CC6)CC5)CC4)cc3OC)nc2N1C(C)C [volasertib]
In short: as §1

[3] = compound: CCn1c(C(=O)N(C2CC2)C2CC2)cc2c3c(ncn3C)c(Nc3cc(C)n(C)n3)nc21
In short: as §1

[4] = compound: CCn1cc(-c2ccnc3[nH]c(-c4cccc(CN(C)C)c4)cc23)c(-c2ccc(NC(=O)N(C)C)cc2)n1
In short: as §1

[5] = compound: CN1CCC(CNc2ccc3ncc(-c4cccc(OC(F)(F)F)c4)n3n2)CC1
In short: as §1

saracatinib = compound: CN1CCN(CCOc2cc(OC3CCOCC3)c3c(Nc4c(Cl)ccc5c4OCO5)ncnc3c2)CC1 [saracatinib]
In short: as §1

sotrastaurin = compound: CN1CCN(c2nc(C3=C(c4c[nH]c5ccccc45)C(=O)NC3=O)c3ccccc3n2)CC1 [sotrastaurin]
In short: as §1

Measured: log2 fold change

BTRC (UniProt Q9Y297)
Chain of UniProt Q9Y297 (Q9Y297 whole entry, looked up): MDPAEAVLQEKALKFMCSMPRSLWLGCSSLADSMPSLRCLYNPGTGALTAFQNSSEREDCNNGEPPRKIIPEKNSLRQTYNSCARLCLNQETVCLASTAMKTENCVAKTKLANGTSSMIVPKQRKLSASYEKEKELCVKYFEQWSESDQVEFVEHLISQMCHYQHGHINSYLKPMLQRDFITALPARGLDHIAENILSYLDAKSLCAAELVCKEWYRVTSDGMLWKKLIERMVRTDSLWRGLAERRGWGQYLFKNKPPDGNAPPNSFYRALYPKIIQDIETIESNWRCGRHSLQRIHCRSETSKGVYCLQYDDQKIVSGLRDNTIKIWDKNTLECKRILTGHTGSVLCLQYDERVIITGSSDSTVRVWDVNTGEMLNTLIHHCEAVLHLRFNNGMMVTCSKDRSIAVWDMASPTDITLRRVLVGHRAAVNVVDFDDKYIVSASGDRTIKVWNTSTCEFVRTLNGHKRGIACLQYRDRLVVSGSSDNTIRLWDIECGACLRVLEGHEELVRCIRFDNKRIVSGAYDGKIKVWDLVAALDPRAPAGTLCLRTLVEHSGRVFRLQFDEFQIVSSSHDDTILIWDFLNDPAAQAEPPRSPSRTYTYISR
inactive: vemurafenib -0.002 | [1] 0.023 | barasertib 0.052 | [2] 0.076 | volasertib -0.041 | [3] -0.088 | [4] 0.073 | [5] 0.067

CASP3 (UniProt P42574)
active: [4] 0.279
inactive: vemurafenib 0.002 | [1] 0.015 | barasertib -0.024 | [2] 0.034 | volasertib 0.013 | [3] -0.011 | [5] -0.049 | saracatinib -0.036 | sotrastaurin -0.013

CAPN15 (UniProt O75808)
inactive: vemurafenib 0.04 | [1] -0.046 | barasertib 0.077 | [2] -0.007 | volasertib 0.027 | [3] 0.013 | [4] 0.037 | [5] 0.016 | saracatinib 0.032 | sotrastaurin -0.091

CBX5 (UniProt P45973)
Chain of UniProt P45973 (P45973 whole entry, looked up): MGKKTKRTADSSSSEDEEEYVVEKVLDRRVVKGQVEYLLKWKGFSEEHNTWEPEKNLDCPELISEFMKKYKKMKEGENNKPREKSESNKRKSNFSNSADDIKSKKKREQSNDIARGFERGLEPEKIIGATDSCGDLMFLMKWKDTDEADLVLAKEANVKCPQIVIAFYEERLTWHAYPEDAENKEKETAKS
active: [4] -0.215
inactive: vemurafenib 0.028 | [1] 0.026 | barasertib -0.025 | [2] 0.018 | volasertib 0.016 | [3] -0.073 | [5] 0.066 | saracatinib 0.001 | sotrastaurin 0.016

CDK16 isoform 2 (UniProt Q00536)
inactive: vemurafenib 0.03 | [1] 0.075 | barasertib 0.007 | [2] -0.006 | volasertib -0.175 | [3] -0.03 | [4] -0.027 | [5] 0.083 | saracatinib 0.03 | sotrastaurin 0.236

CEP120 (UniProt Q8N960)
Chain of UniProt Q8N960 (Q8N960 whole entry, looked up): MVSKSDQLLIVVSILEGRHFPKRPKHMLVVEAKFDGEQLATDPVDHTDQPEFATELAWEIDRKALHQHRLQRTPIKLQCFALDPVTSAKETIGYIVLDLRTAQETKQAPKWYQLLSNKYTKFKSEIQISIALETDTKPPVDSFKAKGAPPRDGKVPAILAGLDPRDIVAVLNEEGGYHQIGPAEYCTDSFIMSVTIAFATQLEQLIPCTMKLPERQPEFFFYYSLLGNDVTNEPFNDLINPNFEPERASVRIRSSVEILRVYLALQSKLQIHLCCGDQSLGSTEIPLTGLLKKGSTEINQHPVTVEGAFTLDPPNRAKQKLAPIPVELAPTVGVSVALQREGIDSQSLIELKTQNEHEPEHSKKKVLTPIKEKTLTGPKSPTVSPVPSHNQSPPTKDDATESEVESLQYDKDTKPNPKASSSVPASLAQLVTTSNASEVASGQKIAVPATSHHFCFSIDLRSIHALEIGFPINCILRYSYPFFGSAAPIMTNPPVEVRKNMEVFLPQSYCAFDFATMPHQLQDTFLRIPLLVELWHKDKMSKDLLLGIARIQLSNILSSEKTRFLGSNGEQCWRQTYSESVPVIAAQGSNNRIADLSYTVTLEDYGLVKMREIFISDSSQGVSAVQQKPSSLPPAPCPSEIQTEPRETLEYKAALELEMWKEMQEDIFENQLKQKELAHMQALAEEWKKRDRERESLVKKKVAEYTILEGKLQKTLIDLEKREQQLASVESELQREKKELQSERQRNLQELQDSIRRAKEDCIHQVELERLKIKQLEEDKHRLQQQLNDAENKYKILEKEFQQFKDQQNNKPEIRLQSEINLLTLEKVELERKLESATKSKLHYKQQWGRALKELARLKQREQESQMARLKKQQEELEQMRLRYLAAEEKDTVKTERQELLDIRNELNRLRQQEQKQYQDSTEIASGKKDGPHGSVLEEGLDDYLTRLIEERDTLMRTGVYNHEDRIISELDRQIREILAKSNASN
inactive: vemurafenib 0.052 | [1] -0.098 | barasertib 0.033 | [2] -0.411 | volasertib 0.029 | [3] -0.134 | [4] -0.233 | [5] 0.119 | saracatinib 0.008 | sotrastaurin 0.034

ATG7 (UniProt O95352)
Chain of UniProt O95352 (O95352 whole entry, looked up): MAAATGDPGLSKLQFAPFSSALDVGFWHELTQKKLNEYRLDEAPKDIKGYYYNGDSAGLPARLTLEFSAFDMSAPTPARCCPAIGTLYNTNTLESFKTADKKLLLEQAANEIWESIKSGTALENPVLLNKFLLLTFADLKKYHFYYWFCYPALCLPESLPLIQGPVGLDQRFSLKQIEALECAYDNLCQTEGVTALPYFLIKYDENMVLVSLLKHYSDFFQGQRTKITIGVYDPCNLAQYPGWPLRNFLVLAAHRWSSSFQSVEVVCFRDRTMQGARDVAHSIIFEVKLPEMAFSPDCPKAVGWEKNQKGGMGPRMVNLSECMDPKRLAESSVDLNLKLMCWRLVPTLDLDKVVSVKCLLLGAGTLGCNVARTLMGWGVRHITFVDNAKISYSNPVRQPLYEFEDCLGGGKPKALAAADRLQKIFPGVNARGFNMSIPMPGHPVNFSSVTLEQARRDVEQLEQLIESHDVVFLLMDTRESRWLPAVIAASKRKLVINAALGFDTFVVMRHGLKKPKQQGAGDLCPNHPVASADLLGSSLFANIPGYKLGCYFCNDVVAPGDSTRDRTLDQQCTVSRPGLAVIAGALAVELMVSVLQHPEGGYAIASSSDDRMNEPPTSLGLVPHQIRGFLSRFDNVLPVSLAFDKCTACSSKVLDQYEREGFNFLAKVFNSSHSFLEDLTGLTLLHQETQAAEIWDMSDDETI
inactive: vemurafenib -0.031 | [1] 0.014 | barasertib -0.002 | [2] -0.032 | volasertib -0.052 | [3] 0.021 | [4] -0.058 | [5] 0.091 | saracatinib -0.003 | sotrastaurin 0.037

BSDC1 (UniProt Q9NW68)
inactive: vemurafenib 0.027 | [1] 0.053 | barasertib 0.078 | [2] 0.099 | volasertib 0.018 | [3] -0.01 | [4] -0.027 | [5] 0.041 | saracatinib 0.03 | sotrastaurin -0.019

CEPT1 (UniProt Q9Y6K0)
inactive: vemurafenib -0.031 | [1] 0.006 | barasertib 0.08 | [2] -0.006 | volasertib 0.042 | [3] -0.079 | [4] -0.102 | [5] 0.084 | saracatinib 0.037 | sotrastaurin -0.008

C12orf45 (UniProt Q8N5I9)
Chain of UniProt Q8N5I9 (Q8N5I9 whole entry, looked up): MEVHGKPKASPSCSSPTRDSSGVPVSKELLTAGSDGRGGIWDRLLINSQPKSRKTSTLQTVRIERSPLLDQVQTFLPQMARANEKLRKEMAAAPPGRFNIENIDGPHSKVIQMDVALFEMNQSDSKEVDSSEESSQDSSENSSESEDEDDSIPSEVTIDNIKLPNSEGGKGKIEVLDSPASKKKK
inactive: vemurafenib -0.015 | [1] -0.017 | barasertib -0.022 | [2] 0.009 | volasertib 0.008 | [3] 0.023 | [4] -0.243 | [5] 0.116 | saracatinib -0.022 | sotrastaurin -0.026

ATE1 isoform 2 (UniProt O95260)
inactive: vemurafenib 0.118 | [1] -0.006 | barasertib 0.069 | [2] 0.019 | volasertib -0.013 | [3] 0.014 | [4] 0.032 | [5] 0.126 | saracatinib 0.006 | sotrastaurin -0.016

CARNMT1 (UniProt Q8N4J0)
Chain of UniProt Q8N4J0 (Q8N4J0 whole entry, looked up): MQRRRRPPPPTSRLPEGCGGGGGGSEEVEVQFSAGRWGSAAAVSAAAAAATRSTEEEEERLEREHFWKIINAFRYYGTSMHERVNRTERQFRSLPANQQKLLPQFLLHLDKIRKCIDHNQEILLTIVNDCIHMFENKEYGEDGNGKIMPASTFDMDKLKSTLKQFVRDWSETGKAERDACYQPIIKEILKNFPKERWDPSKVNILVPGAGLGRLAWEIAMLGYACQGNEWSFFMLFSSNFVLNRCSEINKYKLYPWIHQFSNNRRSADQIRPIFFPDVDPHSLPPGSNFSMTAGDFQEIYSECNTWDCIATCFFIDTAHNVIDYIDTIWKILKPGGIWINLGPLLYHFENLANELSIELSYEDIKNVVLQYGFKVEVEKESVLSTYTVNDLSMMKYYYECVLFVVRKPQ
active: [4] -0.422
inactive: vemurafenib 0.04 | [1] 0.008 | barasertib -0.012 | [2] -0.013 | volasertib -0.005 | [3] -0.044 | [5] 0.063 | saracatinib 0.04 | sotrastaurin 0.017

CDC40 (UniProt O60508)
Chain of UniProt O60508 (O60508 whole entry, looked up): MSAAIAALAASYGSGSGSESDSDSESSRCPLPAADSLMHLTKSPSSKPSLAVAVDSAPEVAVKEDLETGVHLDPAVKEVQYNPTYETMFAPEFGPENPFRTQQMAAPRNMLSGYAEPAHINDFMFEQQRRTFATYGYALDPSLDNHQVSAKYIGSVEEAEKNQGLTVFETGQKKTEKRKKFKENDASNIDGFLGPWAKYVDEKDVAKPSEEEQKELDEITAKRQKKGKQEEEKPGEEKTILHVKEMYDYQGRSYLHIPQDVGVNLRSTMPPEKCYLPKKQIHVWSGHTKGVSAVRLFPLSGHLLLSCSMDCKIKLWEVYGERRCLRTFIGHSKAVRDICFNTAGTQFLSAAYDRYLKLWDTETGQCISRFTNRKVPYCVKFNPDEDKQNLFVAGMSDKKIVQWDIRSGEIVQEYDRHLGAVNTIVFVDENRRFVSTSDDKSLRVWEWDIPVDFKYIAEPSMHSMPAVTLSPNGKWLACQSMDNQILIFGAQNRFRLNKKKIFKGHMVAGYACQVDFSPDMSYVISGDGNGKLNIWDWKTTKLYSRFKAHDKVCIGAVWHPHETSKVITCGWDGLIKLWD
inactive: vemurafenib 0.01 | [1] 0.013 | barasertib -0.016 | [2] -0.105 | volasertib -0.001 | [3] 0.034 | [4] -0.006 | [5] 0.046 | saracatinib -0.056 | sotrastaurin -0.049

CHAF1A (UniProt Q13111)
inactive: vemurafenib 0.005 | [1] 0.005 | barasertib 0.006 | [2] 0.029 | volasertib 0.003 | [3] -0.009 | [4] 0.029 | [5] 0.004 | saracatinib 0.038 | sotrastaurin -0.016

BTAF1 (UniProt O14981)
inactive: vemurafenib 0.029 | [1] 0.026 | barasertib 0.029 | [2] -0.029 | volasertib -0.058 | [3] 0.045 | [4] -0.138 | [5] 0.051 | saracatinib 0.008 | sotrastaurin 0.006

CBR1 (UniProt P16152)
inactive: vemurafenib -0.009 | [1] 0.011 | barasertib -0.013 | [2] -0.019 | volasertib 0.004 | [3] 0 | [4] -0.096 | [5] 0.077 | saracatinib 0.037 | sotrastaurin -0.047

BRAT1 (UniProt Q6PJG6)
inactive: vemurafenib 0.011 | [1] -0.014 | barasertib 0.042 | [2] -0.086 | volasertib -0.046 | [3] 0.055 | [4] -0.023 | [5] -0.007 | saracatinib 0.016 | sotrastaurin 0.037

CCT6A (UniProt P40227)
Chain of UniProt P40227 (P40227 whole entry, looked up): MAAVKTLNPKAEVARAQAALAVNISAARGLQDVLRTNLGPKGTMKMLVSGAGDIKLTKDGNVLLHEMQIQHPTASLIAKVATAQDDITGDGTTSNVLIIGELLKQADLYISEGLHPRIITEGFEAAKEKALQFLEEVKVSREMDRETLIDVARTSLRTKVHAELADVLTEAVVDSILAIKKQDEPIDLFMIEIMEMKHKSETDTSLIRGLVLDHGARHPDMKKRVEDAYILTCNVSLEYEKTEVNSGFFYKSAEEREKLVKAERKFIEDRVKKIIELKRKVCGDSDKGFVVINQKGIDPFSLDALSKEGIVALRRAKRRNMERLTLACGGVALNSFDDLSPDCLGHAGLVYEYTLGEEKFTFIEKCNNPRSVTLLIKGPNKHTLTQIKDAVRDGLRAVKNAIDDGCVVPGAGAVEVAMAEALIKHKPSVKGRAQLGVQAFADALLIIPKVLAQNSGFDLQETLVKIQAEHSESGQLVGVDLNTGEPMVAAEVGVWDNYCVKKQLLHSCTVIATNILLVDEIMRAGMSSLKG
inactive: vemurafenib -0.026 | [1] -0.005 | barasertib -0.03 | [2] -0.006 | volasertib 0.024 | [3] 0.011 | [4] -0.024 | [5] -0.002 | saracatinib -0.004 | sotrastaurin -0.001

C15orf41 (UniProt Q9Y2V0)
inactive: vemurafenib 0.151 | [1] 0.005 | barasertib 0.095 | [2] -0.089 | volasertib 0.041 | [3] -0.049 | [4] -0.143 | [5] 0.037 | saracatinib -0.018 | sotrastaurin -0.016

CCNY (UniProt Q8ND76)
inactive: vemurafenib -0.011 | [1] 0 | barasertib -0.016 | [2] -0.148 | volasertib 0.036 | [3] -0.103 | [4] 0.032 | [5] 0.037 | saracatinib 0.063 | sotrastaurin 0.025

CDC42EP4 (UniProt Q9H3Q1)
Chain of UniProt Q9H3Q1 (Q9H3Q1 whole entry, looked up): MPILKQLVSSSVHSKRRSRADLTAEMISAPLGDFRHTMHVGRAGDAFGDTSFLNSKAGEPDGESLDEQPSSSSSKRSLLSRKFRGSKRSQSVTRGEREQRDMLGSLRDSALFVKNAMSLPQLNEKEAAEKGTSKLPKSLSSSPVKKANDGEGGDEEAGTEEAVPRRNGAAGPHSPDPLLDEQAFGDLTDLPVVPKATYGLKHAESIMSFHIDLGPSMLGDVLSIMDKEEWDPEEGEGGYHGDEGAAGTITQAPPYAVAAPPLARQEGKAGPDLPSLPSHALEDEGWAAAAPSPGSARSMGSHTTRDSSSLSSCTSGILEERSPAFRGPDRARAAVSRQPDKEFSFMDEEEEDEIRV
inactive: vemurafenib 0.01 | [1] -0.01 | barasertib 0.013 | [2] 0.162 | volasertib 0.013 | [3] -0.04 | [4] -0.021 | [5] 0.042 | saracatinib -0.064 | sotrastaurin -0.012

C1orf112 (UniProt Q9NSG2)
inactive: vemurafenib 0 | [1] 0.006 | barasertib -0.04 | [2] -0.065 | volasertib 0.034 | [3] 0.037 | [4] 0.171 | [5] -0.059 | saracatinib 0.065 | sotrastaurin 0.025

CCDC25 (UniProt Q86WR0)
active: [4] 0.581
inactive: vemurafenib -0.033 | [1] 0.008 | barasertib 0.01 | [2] 0.027 | volasertib 0.005 | [3] -0.023 | [5] -0.079 | saracatinib 0.007 | sotrastaurin -0.009

CCDC47 (UniProt Q96A33)
inactive: vemurafenib 0.011 | [1] 0.032 | barasertib 0.002 | [2] 0.024 | volasertib 0.014 | [3] 0.018 | [4] -0.02 | [5] -0.09 | saracatinib -0.003 | sotrastaurin 0.007

ATXN2 (UniProt Q99700)
inactive: vemurafenib 0.007 | [1] -0.004 | barasertib 0.012 | [2] 0.057 | volasertib 0.001 | [3] 0.022 | [4] 0.005 | [5] -0.03 | saracatinib -0.014 | sotrastaurin 0.052

CALB2 (UniProt P22676)
active: barasertib 0.375
inactive: vemurafenib 0.064 | [1] 0.046 | [2] -0.036 | volasertib 0.017 | [3] 0.023 | [4] -0.065 | [5] 0.066 | saracatinib -0.008 | sotrastaurin -0.061

CAMK2G isoform 8 (UniProt Q13555)
active: sotrastaurin 0.345
inactive: vemurafenib 0.067 | [1] -0.03 | barasertib 0.058 | [2] 0.102 | volasertib -0.033 | [3] -0.079 | [4] -0.001 | [5] 0.022 | saracatinib 0.086

CHCHD4 isoform 2 (UniProt Q8N4Q1)
Chain of UniProt Q8N4Q1 (Q8N4Q1 whole entry, looked up): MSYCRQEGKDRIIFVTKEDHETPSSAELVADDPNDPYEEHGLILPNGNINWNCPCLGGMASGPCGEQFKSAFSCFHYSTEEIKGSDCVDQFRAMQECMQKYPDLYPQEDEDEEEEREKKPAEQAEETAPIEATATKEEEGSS
active: [4] -0.415
inactive: vemurafenib 0.144 | [1] 0.015 | barasertib 0.109 | [2] 0.072 | volasertib 0.057 | [3] -0.1 | [5] 0.228 | saracatinib 0.05 | sotrastaurin -0.007

CDK1 (UniProt P06493)
inactive: vemurafenib 0.012 | [1] -0.017 | barasertib -0.029 | [2] -0.041 | volasertib -0.037 | [3] -0.006 | [4] -0.056 | [5] -0.049 | saracatinib 0.016 | sotrastaurin -0.002

BUD23 isoform 3 (UniProt O43709)
Chain of UniProt O43709 (O43709 whole entry, looked up): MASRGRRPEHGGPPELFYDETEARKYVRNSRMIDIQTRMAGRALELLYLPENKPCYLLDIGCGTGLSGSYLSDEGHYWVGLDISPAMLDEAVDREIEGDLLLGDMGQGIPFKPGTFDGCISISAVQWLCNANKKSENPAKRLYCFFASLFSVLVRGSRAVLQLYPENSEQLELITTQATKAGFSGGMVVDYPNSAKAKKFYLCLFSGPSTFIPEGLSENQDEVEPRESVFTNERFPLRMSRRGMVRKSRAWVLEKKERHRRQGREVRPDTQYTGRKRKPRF
inactive: vemurafenib 0.01 | [1] 0.017 | barasertib 0.038 | [2] -0.006 | volasertib -0.029 | [3] -0.104 | [5] 0.193 | saracatinib 0.019 | sotrastaurin 0.017
active: [4] -0.341
